Measurements reported in PubChem BioAssay AID1159580 (chemical genetic matrix, 2015).
Hit rate of the full screen: of about 5,500 compounds, about 2,000 (36%) were called active. About 18% were inconclusive and are not listed. Cut-off read from the data, not from the text of the source: active = normalized growth mostly below about 0.91 (no sharp cut-off); inconclusive = no clear call, values can overlap the other calls; inactive = mostly above about 0.92. This is one part of the list.

Test: chemical genetic growth profiling, strain panel (AID 1159580);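 note: tested at 20 µM; growth read once vehicle control cultures reached saturation at 30 °C; 1 = growth at the plate median or of vehicle wells; lower values mean less growth of the strain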
Conditions: growth OD
[1] = S. cerevisiae deletion strains, locus YAR019C, strain CDC15, active compounds read low
[2] = S. cerevisiae deletion strains, locus YBL105C, strain PKC1, active compounds read low
[3] = S. cerevisiae deletion strains, locus YBR135W, strain CKS1, active compounds read low
[4] = S. cerevisiae deletion strains, locus YBR136W, strain MEC1, active compounds read low
[5] = S. cerevisiae deletion strains, locus YBR160W, strain CDC28, active compounds read low
[6] = S. cerevisiae deletion strains, locus YDL017W, strain CDC7, active compounds read low
[7] = S. cerevisiae deletion strains, locus YDL028C, strain MPS1, active compounds read low
[8] = S. cerevisiae deletion strains, locus YDL101C, strain DUN1, active compounds read low
[9] = S. cerevisiae deletion strains, locus YDL108W, strain KIN28, active compounds read low
[10] = S. cerevisiae deletion strains, locus YDL132W, strain cdc53, active compounds read low
[11] = S. cerevisiae deletion strains, locus YDL214C, strain PRR2, active compounds read low
[12] = S. cerevisiae deletion strains, locus YDR052C, strain DBF4, active compounds read low
[13] = S. cerevisiae deletion strains, locus YDR054C, strain cdc34, active compounds read low
[14] = S. cerevisiae deletion strains, locus YDR226W, strain ADK1, active compounds read low
[15] = S. cerevisiae deletion strains, locus YDR477W, strain SNF1, active compounds read low
[16] = S. cerevisiae deletion strains, locus YER123W, strain YCK3, active compounds read low
[17] = S. cerevisiae deletion strains, locus YER133W, strain GLC7, active compounds read low
[18] = S. cerevisiae deletion strains, locus YFL009W, strain cdc4, active compounds read low
[19] = S. cerevisiae deletion strains, locus YFL029C, strain CAK1, active compounds read low
[20] = S. cerevisiae deletion strains, locus YFR003C, strain YPI1, active compounds read low
[21] = S. cerevisiae deletion strains, locus YFR019W, strain FAB1, active compounds read low
[22] = S. cerevisiae deletion strains, locus YFR028C, strain CDC14, active compounds read low
[23] = S. cerevisiae deletion strains, locus YGR040W, strain KSS1, active compounds read low
[24] = S. cerevisiae deletion strains, locus YGR052W, strain FMP48, active compounds read low
[25] = S. cerevisiae deletion strains, locus YGR092W, strain DBF2, active compounds read low
[26] = S. cerevisiae deletion strains, locus YHR030C, strain SLT2, active compounds read low
[27] = S. cerevisiae deletion strains, locus YHR079C, strain IRE1, active compounds read low
[28] = S. cerevisiae deletion strains, locus YHR082C, strain KSP1, active compounds read low
[29] = S. cerevisiae deletion strains, locus YHR205W, strain SCH9, active compounds read low
[30] = S. cerevisiae deletion strains, locus YIL147C, strain SLN1, active compounds read low
[31] = S. cerevisiae deletion strains, locus YJL095W, strain BCK1, active compounds read low
[32] = S. cerevisiae deletion strains, locus YJL128C, strain PBS2, active compounds read low
[33] = S. cerevisiae deletion strains, locus YJL157C, strain FAR1, active compounds read low
[34] = S. cerevisiae deletion strains, locus YJR016C, strain ILV3, active compounds read low
[35] = S. cerevisiae deletion strains, locus YJR066W, strain TOR1 (second series), active compounds read low
[36] = S. cerevisiae deletion strains, locus YJR066W, strain TOR1, active compounds read low
[37] = S. cerevisiae deletion strains, locus YKL048C, strain ELM1, active compounds read low
[38] = S. cerevisiae deletion strains, locus YKL067W, strain YNK1, active compounds read low
[39] = S. cerevisiae deletion strains, locus YKL101W, strain HSL1, active compounds read low
[40] = S. cerevisiae deletion strains, locus YKL193C, strain SDS22, active compounds read low
[41] = S. cerevisiae deletion strains, locus YKL203C, strain TOR2, active compounds read low
[42] = S. cerevisiae deletion strains, locus YLR113W, strain HOG1, active compounds read low
[43] = S. cerevisiae deletion strains, locus YLR133W, strain CKI1, active compounds read low
[44] = S. cerevisiae deletion strains, locus YLR403W, strain SFP1, active compounds read low
[45] = S. cerevisiae deletion strains, locus YML070W, strain DAK1, active compounds read low
[46] = S. cerevisiae deletion strains, locus YMR001C, strain CDC5, active compounds read low
[47] = S. cerevisiae deletion strains, locus YMR205C, strain PFK2 (second series), active compounds read low
[48] = S. cerevisiae deletion strains, locus YMR277W, strain FCP1, active compounds read low
[49] = S. cerevisiae deletion strains, locus YNL006W, strain LST8, active compounds read low
[50] = S. cerevisiae deletion strains, locus YNL020C, strain ARK1, active compounds read low
[51] = S. cerevisiae deletion strains, locus YNL161W, strain CBK1, active compounds read low
[52] = S. cerevisiae deletion strains, locus YNL183C, strain NPR1, active compounds read low
[53] = S. cerevisiae deletion strains, locus YNL207W, strain RIO2, active compounds read low
[54] = S. cerevisiae deletion strains, locus YNL222W, strain SSU72, active compounds read low
[55] = S. cerevisiae deletion strains, locus YNL307C, strain MCK1 (second series), active compounds read low
[56] = S. cerevisiae deletion strains, locus YOL078W, strain AVO1, active compounds read low
[57] = S. cerevisiae deletion strains, locus YOL136C, strain PFK27, active compounds read low
[58] = S. cerevisiae deletion strains, locus YOR061W, strain CKA2, active compounds read low
[59] = S. cerevisiae deletion strains, locus YOR119C, strain RIO1, active compounds read low
[60] = S. cerevisiae deletion strains, locus YOR231W, strain MKK1, active compounds read low
[61] = S. cerevisiae deletion strains, locus YOR329C, strain SCD5, active compounds read low
[62] = S. cerevisiae deletion strains, locus YPL031C, strain PHO85, active compounds read low
[63] = S. cerevisiae deletion strains, locus YPL153C, strain RAD53, active compounds read low
[64] = S. cerevisiae deletion strains, locus YPL204W, strain HRR25, active compounds read low
[65] = S. cerevisiae deletion strains, locus YPL209C, strain IPL1, active compounds read low
[66] = S. cerevisiae deletion strains, locus YPL256C, strain CLN2, active compounds read low
[67] = S. cerevisiae deletion strains, locus YPR025C, strain CCL1, active compounds read low
[68] = S. cerevisiae deletion strains, locus YPR106W, strain ISR1, active compounds read low
[69] = S. cerevisiae deletion strains, locus YPR111W, strain DBF20, active compounds read low
[70] = S. cerevisiae deletion strains, strain NNK1, active compounds read low
[71] = S. cerevisiae deletion strains, strain TSCII, active compounds read low
[72] = S. cerevisiae deletion strains, locus YAL013W, strain DEP1, active compounds read low
[73] = S. cerevisiae deletion strains, locus YBR229C, strain ROT2, active compounds read low
[74] = S. cerevisiae deletion strains, locus YDL134C, strain PPH21, active compounds read low
[75] = S. cerevisiae deletion strains, locus YDR150W, strain NUM1, active compounds read low
[76] = S. cerevisiae deletion strains, locus YEL061C, strain CIN8, active compounds read low
[77] = S. cerevisiae deletion strains, locus YGR078C, strain PAC10, active compounds read low
[78] = S. cerevisiae deletion strains, locus YHR087W, strain rtc3, active compounds read low
[79] = S. cerevisiae deletion strains, locus YJL187C, strain SWE1, active compounds read low
[80] = S. cerevisiae deletion strains, locus YJR043C, strain POL32, active compounds read low
[81] = S. cerevisiae deletion strains, locus YJR075W, strain HOC1, active compounds read low
[82] = S. cerevisiae deletion strains, locus YKL190W, strain CNB1, active compounds read low
[83] = S. cerevisiae deletion strains, locus YLR039C, strain RIC1, active compounds read low
[84] = S. cerevisiae deletion strains, locus YLR058C, strain SHM2 (second series), active compounds read low
[85] = S. cerevisiae deletion strains, locus YLR085C, strain ARP6, active compounds read low
[86] = S. cerevisiae deletion strains, locus YLR262C, strain YPT6, active compounds read low
[87] = S. cerevisiae deletion strains, locus YML094W, strain GIM5, active compounds read low
[88] = S. cerevisiae deletion strains, locus YMR219W, strain ESC1, active compounds read low
[89] = S. cerevisiae deletion strains, locus YMR263W, strain SAP30, active compounds read low
[90] = S. cerevisiae deletion strains, locus YMR307W, strain GAS1, active compounds read low
[91] = S. cerevisiae deletion strains, locus YNL153C, strain GIM3, active compounds read low
[92] = S. cerevisiae deletion strains, locus YNL298W, strain CLA4 (second series), active compounds read low
[93] = S. cerevisiae deletion strains, locus YNL322C, strain KRE1, active compounds read low
[94] = S. cerevisiae deletion strains, locus YNR030W, strain Alg12, active compounds read low
[95] = S. cerevisiae deletion strains, locus YOL006C, strain TOP1, active compounds read low
[96] = S. cerevisiae deletion strains, locus YPL055C, strain LGE1, active compounds read low
[97] = S. cerevisiae deletion strains, locus YPL241C, strain CIN2, active compounds read low
[98] = S. cerevisiae deletion strains, locus YPR135W, strain CTF4, active compounds read low

Measured: normalized growth

Nc1ccccc1C(=O)N/N=C\c1cc(Br)ccc1O
active: [25] 0.452 | [42] 0.784 | [66] 0.779
inactive: [1] 0.985 | [2] 0.984 | [3] 0.981 | [4] 0.982 | [5] 0.989 | [6] 0.98 | [7] 0.976 | [8] 0.984 | [9] 0.982 | [10] 0.97 | [11] 0.972 | [12] 0.99 | [13] 0.97 | [14] 0.96 | [15] 0.961 | [16] 0.877 | [17] 0.979 | [18] 0.965 | [19] 0.971 | [20] 0.974 | [21] 0.985 | [22] 0.985 | [23] 0.982 | [24] 0.925 | [26] 0.855 | [27] 0.828 | [28] 1.02 | [29] 0.866 | [30] 0.981 | [31] 0.798 | [32] 0.933 | [33] 0.947 | [34] 0.976 | [35] 0.903 | [36] 0.976 | [37] 0.928 | [38] 0.948 | [39] 0.901 | [40] 0.976 | [41] 1.02 | [43] 0.927 | [44] 0.88 | [45] 0.901 | [46] 0.986 | [47] 0.939 | [48] 0.976 | [49] 0.995 | [50] 0.929 | [51] 0.979 | [52] 0.958 | [53] 0.979 | [54] 0.981 | [55] 0.871 | [56] 0.984 | [57] 0.898 | [58] 0.922 | [59] 1.08 | [60] 0.871 | [61] 0.98 | [62] 0.95 | [63] 0.927 | [64] 0.947 | [65] 0.985 | [67] 0.979 | [68] 0.968 | [69] 0.969 | [70] 0.988 | [71] 0.99

O=C(N/N=C\c1cc(Br)ccc1O)c1ccccc1Oc1ccccc1
active: [42] 0.694 | [66] 0.764
inactive: [1] 0.963 | [2] 0.976 | [3] 0.981 | [4] 0.963 | [5] 0.973 | [6] 0.969 | [7] 0.96 | [8] 0.97 | [9] 0.971 | [10] 0.966 | [11] 0.932 | [12] 0.97 | [13] 0.968 | [14] 0.972 | [15] 0.943 | [16] 0.879 | [17] 0.955 | [18] 0.964 | [19] 0.953 | [20] 0.969 | [21] 0.953 | [22] 0.965 | [23] 0.942 | [24] 0.954 | [25] 0.914 | [26] 0.854 | [27] 0.885 | [28] 0.924 | [29] 0.838 | [30] 0.949 | [31] 0.846 | [32] 0.928 | [33] 0.955 | [34] 0.979 | [35] 0.901 | [36] 0.953 | [37] 0.915 | [38] 0.923 | [39] 0.89 | [40] 0.972 | [41] 1 | [43] 0.916 | [44] 0.927 | [45] 0.888 | [46] 0.972 | [47] 0.919 | [48] 0.98 | [49] 0.977 | [50] 0.935 | [51] 0.982 | [52] 0.883 | [53] 0.976 | [54] 0.969 | [55] 0.912 | [56] 0.98 | [57] 0.909 | [58] 0.939 | [59] 0.97 | [60] 0.892 | [61] 0.968 | [62] 0.94 | [63] 0.934 | [64] 0.94 | [65] 0.974 | [67] 0.969 | [68] 0.976 | [69] 0.947 | [70] 0.959 | [71] 0.972

Nc1ccccc1C(=O)N/N=C\c1cccc2ccccc12
inactive: [72] 0.994 | [73] 0.977 | [8] 1.01 | [75] 0.971 | [77] 0.993 | [78] 0.992 | [79] 0.994 | [80] 1.01 | [81] 0.979 | [82] 0.944 | [84] 0.991 | [88] 0.989 | [89] 0.992 | [91] 1.01 | [93] 0.992 | [96] 0.973 | [98] 0.66
active: [74] 0.813 | [76] 0.85 | [26] 0.461 | [83] 0.734 | [85] 0.615 | [86] 0.803 | [87] 0.831 | [90] 0.526 | [92] 0.807 | [94] 0.875 | [95] 0.535 | [97] 0.819

O=C(N/N=C\c1c(O)ccc2ccccc12)N/N=C\c1c(O)ccc2ccccc12
inactive: [72] 0.996 | [73] 0.975 | [8] 1.02 | [74] 0.94 | [75] 0.908 | [76] 0.962 | [77] 1.01 | [26] 0.875 | [78] 0.989 | [79] 0.994 | [80] 0.988 | [81] 1.07 | [82] 1.01 | [83] 1.03 | [84] 0.992 | [85] 0.899 | [86] 0.953 | [87] 0.924 | [88] 1.02 | [89] 0.928 | [90] 1.09 | [91] 0.951 | [92] 0.879 | [93] 1.02 | [94] 0.928 | [95] 0.888 | [96] 1.01 | [97] 0.939 | [98] 0.968 | S. cerevisiae strains, strain wild type, active compounds read low 0.994
